# PubChem BioAssay (NCATS)
# Records with an inconclusive call do not appear. The source made the active and inactive calls. The call rests on the fitted dose curve; in most records, active means well fitted inhibition curve with a large enough effect; inconclusive means small, poorly fitted or top-dose-only effect; inactive means flat fitted curve, though single readings scatter.
# Tested on: 7G8
# Assay: qHTS profiling for inhibitors of Plasmodium falciparum proliferation (AID 504749); further: nearly all actives have a fitted effect of over 60% in size
# Conditions: P. falciparum in erythrocytes, SYBR Green DNA, 72 h; series mostly up to 28.7 µM
# How it was run: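 Parasite proliferation within erythrocytes, 72 h exposure. Endpoint: SYBR Green I fluorescence after overnight lysis at room temperature. Controls: 0.29 uM artemisinin, DMSO.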
# Potency means the concentration at half of the fitted maximal effect.
row,SMILES,Potency
1,CCN(CC)CCOc1ccc(C(O)(Cc2ccc(Cl)cc2)c2ccc(C)cc2)cc1 (stereo not drawn),5.01 µM (active)
2,CC[N+](CC)(CCNC(=O)C(=O)NCC[N+](CC)(CC)Cc1ccccc1Cl)Cc1ccccc1Cl,7.94 µM (active)
3,COc1ccc(C2C(=O)c3ccccc3C2=O)cc1,inactive
4,NC(CS)C(=O)O (stereo not drawn),1.78 µM (active)
5,O=C(N/N=C/c1ccccc1O)c1ccncc1,8.91 µM (active)
6,CCCCc1nc(Cl)c(CO)n1Cc1ccc(-c2ccccc2-c2nn[nH]n2)cc1,6.31 µM (active)
7,CCCOC(C(=O)OC1CCN(C)CC1)(c1ccccc1)c1ccccc1,11.2 µM (active)
8,CCCCCCCCCCCCCCCCCC(=O)OCC(O)CO (stereo not drawn),inactive
9,CC(=O)OCC(=O)[C@@]1(OC(C)=O)[C@@H](C)C[C@H]2[C@@H]3C[C@H](F)C4=CC(=O)C=C[C@]4(C)[C@@]3(F)[C@@H](O)C[C@@]21C,8.91 µM (active)
10,C=C(CC)C(=O)c1ccc(OCC(=O)O)c(Cl)c1Cl,14.1 µM (active)
11,COc1cccc(CCc2ccccc2OCC(CN(C)C)OC(=O)CCC(=O)O)c1 (stereo not drawn),0.631 µM (active)
12,CCOc1ccc(Cc2nccc3cc(OCC)c(OCC)cc23)cc1OCC,inactive
13,CN1CCC[C@@H]1c1cccnc1,inactive
14,CCCCCCCCCCOCC(O)CN (stereo not drawn),12.6 µM (active)
15,CN1CCN(CCCN2c3ccccc3Sc3ccc(S(=O)(=O)N(C)C)cc32)CC1,0.891 µM (active)
16,CCCCCCCCCCCCCCNCCO,10 µM (active)
17,C[C@@H]1CN(CCCn2c3ccccc3c3ccccc32)C[C@H](C)N1,4.47 µM (active)

row,SMILES,Potency
1,CCN(CC)C(=O)/C(C#N)=C/c1cc(O)c(O)c([N+](=O)[O-])c1,14.1 µM (active)
2,c1ccc(-c2ccc(C(c3ccccc3)n3ccnc3)cc2)cc1 (stereo not drawn),2 µM (active)
3,O=C(CCCN1CCC(O)(c2ccc(Br)cc2)CC1)c1ccc(F)cc1,2.82 µM (active)
4,CC(C)COC(=O)c1ccc(N)cc1,inactive
5,CN(C)C(=S)SC(=S)N(C)C,6.31 µM (active)
6,CC(C)NC[C@@H](O)COc1cccc2ccccc12,5.62 µM (active)
7,C[C@@H]1C(=O)NC2=Nc3cccc(Cl)c3CN21,inactive
8,CCCCC(CC)CN=C(N)NC(N)=NCCCCCCN=C(N)NC(N)=NCC(CC)CCCC (stereo not drawn),0.316 µM (active)
9,Cc1ccc(O)c2ncccc12,inactive
10,Cc1cccc(C)c1NC(=O)CN1CCN(CCCC(c2ccc(F)cc2)c2ccc(F)cc2)CC1,4.47 µM (active)
11,CCOC(=O)/C=C(C)/C=C/C=C(C)/C=C/c1c(C)cc(OC)c(C)c1C,12.6 µM (active)
12,CC(O)C(=O)O (stereo not drawn),inactive
13,CO/N=C1\CN(c2nc3c(cc2F)c(=O)c(C(=O)O)cn3C2CC2)CC1CN (stereo not drawn),7.94 µM (active)
14,CNCCC=C1c2ccccc2CCc2ccccc21,11.2 µM (active)
15,O=C1OCCN1/N=C/c1ccc([N+](=O)[O-])o1,10 µM (active)
16,CN(C)CC/C=C1\c2ccccc2Sc2ccc(Cl)cc21,12.6 µM (active)
